# Shown are actives, neighbours in structure and some others; about 1.1% of the full set was active somewhere.
# Mtb hypoxia rep: inhibitors of hypoxia-regulated fluorescent reporter in Mycobacterium tuberculosis; M. tuberculosis hypoxia-regulated fluorescent reporter, fluorescence; fluorescence inhibition, % (concentration not given with the values); 300,000 tested, 0.1% active; AID 1159583; in the data active = fluorescence inhibition mostly above about 23%, no sharp cut-off; inactive = mostly below about 17%
# SSB-PriA inh: inhibitors of Klebsiella pneumoniae PriA binding to SSB C-terminal tail. inhibition, % at 33 µM. 430,000 tested, 0.6% active. AlphaScreen SSBct-PriA binding, biotinylated peptide; in the data active = inhibition mostly above about 37%, no sharp cut-off; inactive = mostly below about 20%;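 note: plate controls were negative control peptide for no effect and reference peptide for full effect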
# Sa ugtP lethal: compounds lethal to S. aureus RN4220 ugtP deletion mutant. OD600 growth, 16 h. growth inhibition, % (no concentration beside the values). 330,000 tested, 0.54% active; in the data active = growth inhibition above about 68%;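 note: plate controls were untreated wells for no effect and antibiotic for full effect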
# RN4220 kill: S. aureus RN4220 growth inhibition; inhibition, % (test concentration not listed); 330,000 tested, 0.33% active; AID 1259311; OD600, 16 h; in the data active = inhibition above about 85%;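 note: plate controls were untreated cells for no effect and reference antibiotic for full effect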
# Active calls of the source: *; . = no result shown.
SMILES,Mtb hypoxia rep,SSB-PriA inh,Sa ugtP lethal,RN4220 kill
Cc1cccc(-c2ccc(C=Nc3c(C)n(C)n(-c4ccccc4)c3=O)o2)c1,.,49.9*,0.6,1.3
CC(=O)OCC1=C(C(=O)O)N2C(=O)C(NC(=O)c3ccc(COc4c(C)cccc4Cl)o3)C2SC1 (configuration not stated),8.9,-11.6,100.0*,95.5*
Cc1c(CCC(=O)O)c(=O)oc2c(C)c3occ(-c4ccc(Br)cc4)c3cc12,18.9,7.7,5.8,50.4
Cc1ccc(C2CC(=O)Nc3c2ccc2ccccc32)cc1[N+](=O)[O-] (configuration not stated),.,41.8*,.,.
CC(=NNc1ccc(S(=O)(=O)N2CCOCC2)cc1[N+](=O)[O-])C(C)C,9.3,46.3*,4.7,11.6
CNc1nc(NN)nc(Nc2ccccc2)n1,5.9,104.9*,10.0,11.8
CCc1ccc(OC)c(S(=O)(=O)NCCN2CCOCC2)c1,.,-5.0,.,.
CCN(c1ccc(NC(=O)COC(=O)c2cc3ccccc3oc2=O)cc1)C(C)C,-8.0,54.1*,-0.1,4.1
CCCNC(=O)c1ccc(COc2ccc(Cl)cc2)o1,-4.4,-16.6,9.7,4.5
C=CCOc1c(Br)cc(CNc2ccc(NC(=O)C(C)C)c(OC)c2)cc1OC,15.6,42.1*,-5.2,1.6
O=C(C=C(O)c1ccc(Cl)cc1)C(=O)NNC(=O)C(O)(c1ccccc1)c1ccccc1,7.6,11.2,95.2*,0.2
COc1cc(NC(=O)N2CCN(CCn3nc(C)cc3C)CC2)cc(OC)c1OC,.,5.0,.,.
CC[n+]1c(/C=C/c2ccc(OC)c(OC)c2)ccc2ccccc21,7.9,-16.6,3.9,1.0
CC(C)(C)c1ccc(OCC(=O)NNC(=S)NC(=O)c2ccco2)c(Br)c1,-3.3,9.5,97.6*,98.8*
C/C=C/C(=O)Nc1cccc(C2=NOC3(C2)C[C@@H](C(N)=O)N(C(=O)c2cc([N+](=O)[O-])cc([N+](=O)[O-])c2)C3)c1 (some centres not stated),.,-3.2,.,.
CC(=O)NC(=S)Nc1ccc(-c2nc3ccc(C)cc3s2)cc1,.,-16.4,-6.9,-4.9
CCCN1CCCc2cc(CCNS(=O)(=O)c3ccc(OC)cc3)ccc21,.,62.0*,.,.
CCC(CO)[n+]1c(C)cc(/C=C2\Sc3ccccc3N2Cc2ccccc2)cc1C (configuration not stated),.,.,100.5*,100.2*
CCCCn1c(NC(=O)c2ccccc2)c(S(=O)(=O)c2ccc(C)cc2)c2nc3ccccc3nc21,.,54.0*,.,.
C/C=C/C(=O)Nc1c(C(=O)Nc2ccc(F)c(F)c2)oc2ccccc12,.,-3.0,.,.
O=C(NN=Cc1ccc(OCc2ccccc2)cc1)c1ccncc1,36.5*,-0.3,3.9,6.1
CC(C)(C)c1ccc(C(=O)NCC(=O)NNC(=O)c2ccccc2O)cc1,2.0,25.4,6.3,6.7
CCOc1ccc(NC(=O)CSc2ncc(-c3ccc(F)cc3)n2Cc2ccco2)cc1,12.0,43.4*,16.6,-12.8
Cc1ccc(Nc2ccc(S(=O)(=O)N3CCOCC3)cc2[N+](=O)[O-])c(C)c1,9.5,50.7*,-5.0,-1.7
Cc1ccc(S(=O)(=O)N2[C@@H](c3ccc(Br)cc3)C(C(=O)O)=CC[C@H]2c2ccc(C(C)C)cc2)cc1,-1.2,-11.1,79.9,5.3
SMILES,Mtb hypoxia rep,SSB-PriA inh,Sa ugtP lethal,RN4220 kill
Cc1ccccc1NC(=O)CSc1n[nH]c(-c2ccccn2)n1,2.0,105.8*,-6.8,0.5
CN1CCN(C(CNS(=O)(=O)c2cc(Cl)ccc2Cl)c2ccsc2)CC1 (configuration not stated),.,-2.0,.,.
CCc1ccc(Nc2ccc(S(=O)(=O)N3CCOCC3)cc2[N+](=O)[O-])cc1,11.6,61.0*,3.5,4.1
COC(=O)c1ccc(CSc2nnc(C)c3cnn(-c4ccc(C)c(C)c4)c23)o1,.,-4.0,.,.
Cc1ccc(/C(O)=C/C(=O)C(=O)NNC(=O)C(O)(c2ccccc2)c2ccccc2)cc1,1.5,.,60.3,6.8
O=c1n(CCNS(=O)(=O)C2CC2)nc(-c2ccco2)n1C1CC1,.,-6.0,.,.
O=C(c1cccc(F)c1)N(CCCn1ccnc1)c1nc2ccc(Cl)cc2s1,.,52.0*,.,.
CN(C)CCCNC(=O)C[C@H]1C[C@H](C(=O)N2CCCCC2)[C@@]2(CCc3ccccc3)c3[nH]c4cc(-c5ccco5)ccc4c3CCN2C1=O,0.5,46.0*,-27.8,3.0
O=C(Nc1nnc(-c2ccccc2Cl)o1)c1ccc(S(=O)(=O)N2CCc3ccccc3C2)cc1,.,-12.0,.,.
O=C(COc1ccc(F)cc1)N1CCc2nc3ccc(Cl)cn3c(=O)c2C1,.,0.0,.,.
COC1C(OC(=O)c2ccc(C)[nH]2)C(O)C(Oc2ccc3c(O)c(NC(=O)c4ccc(O)c(CC=C(C)C)c4)c(=O)oc3c2Cl)OC1(C)C (configuration not stated),.,17.6,100.3*,94.1*
NS(=O)(=O)c1ccc(O)c(N2C(=O)c3cccc4c(C(=O)c5ccccc5)ccc(c34)C2=O)c1,.,46.0*,.,.
CCc1ccc(C(c2ccc(CC)cc2)C(Cl)Cl)cc1,.,-15.8,.,.
O=c1c(-c2nc(-c3ccccc3Cl)no2)cccn1Cc1noc(-c2cccc(F)c2)n1,.,-15.0,.,.
COc1ccc(CNC(=O)Nc2cccc(Cl)c2)cc1,-4.1,-13.1,-2.9,-3.9
